# Test results as given in PubChem BioAssay AID1159580 (chemical genetic matrix, 2015).
# Screen size: about 5,500 compounds; about 2,000 (36%) were called active. About 18% were inconclusive and are not listed. The list shows a part of the results. Values without a mark were called inactive. No stated cut-off is given here; in the data, active means normalized growth mostly below about 0.91 (no sharp cut-off); inconclusive means no clear call, values can overlap the other calls; inactive means mostly above about 0.92.
# Assay: chemical genetic growth profiling, strain panel (AID 1159580);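 further: tested at 20 µM; growth read once vehicle control cultures reached saturation at 30 °C; 1 = growth at the plate median or of vehicle wells; lower values mean less growth of the strain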
# Settings: growth OD
# [1] = S. cerevisiae deletion strains, locus YAL013W, strain DEP1, active compounds read low
# [2] = S. cerevisiae deletion strains, locus YBR229C, strain ROT2, active compounds read low
# [3] = S. cerevisiae deletion strains, locus YDL101C, strain DUN1, active compounds read low
# [4] = S. cerevisiae deletion strains, locus YDR150W, strain NUM1, active compounds read low
# [5] = S. cerevisiae deletion strains, locus YEL061C, strain CIN8, active compounds read low
# [6] = S. cerevisiae deletion strains, locus YGR078C, strain PAC10, active compounds read low
# [7] = S. cerevisiae deletion strains, locus YHR030C, strain SLT2, active compounds read low
# [8] = S. cerevisiae deletion strains, locus YHR087W, strain rtc3, active compounds read low
# [9] = S. cerevisiae deletion strains, locus YJR043C, strain POL32, active compounds read low
# [10] = S. cerevisiae deletion strains, locus YJR075W, strain HOC1, active compounds read low
# [11] = S. cerevisiae deletion strains, locus YLR039C, strain RIC1, active compounds read low
# [12] = S. cerevisiae deletion strains, locus YLR058C, strain SHM2 (second series), active compounds read low
# [13] = S. cerevisiae deletion strains, locus YLR085C, strain ARP6, active compounds read low
# [14] = S. cerevisiae deletion strains, locus YLR262C, strain YPT6, active compounds read low
# [15] = S. cerevisiae deletion strains, locus YML094W, strain GIM5, active compounds read low
# [16] = S. cerevisiae deletion strains, locus YMR219W, strain ESC1, active compounds read low
# [17] = S. cerevisiae deletion strains, locus YMR263W, strain SAP30, active compounds read low
# [18] = S. cerevisiae deletion strains, locus YMR307W, strain GAS1, active compounds read low
# [19] = S. cerevisiae deletion strains, locus YNL128W, strain TEP1, active compounds read low
# [20] = S. cerevisiae deletion strains, locus YNL153C, strain GIM3, active compounds read low
# [21] = S. cerevisiae deletion strains, locus YNL298W, strain CLA4 (second series), active compounds read low
# [22] = S. cerevisiae deletion strains, locus YNL322C, strain KRE1, active compounds read low
# [23] = S. cerevisiae deletion strains, locus YNR030W, strain Alg12, active compounds read low
# [24] = S. cerevisiae deletion strains, locus YPL055C, strain LGE1, active compounds read low
# [25] = S. cerevisiae deletion strains, locus YPL241C, strain CIN2, active compounds read low
# [26] = S. cerevisiae deletion strains, locus YPR135W, strain CTF4, active compounds read low
# [27] = S. cerevisiae strains, strain wild type, active compounds read low
compound,measurement,setting,value
COc1ccc(-n2c(-c3ccc(C)cc3)csc2=N)cc1,normalized growth,[1],0.996
same,normalized growth,[2],1
same,normalized growth,[3],1
same,normalized growth,[4],1.02
same,normalized growth,[5],0.97
same,normalized growth,[6],1
same,normalized growth,[7],1.05
same,normalized growth,[8],0.995
same,normalized growth,"S. cerevisiae deletion strains, locus YJL187C, strain SWE1, active compounds read low",0.985
same,normalized growth,[9],1.01
same,normalized growth,[10],1.01
same,normalized growth,[11],1.01
same,normalized growth,[12],1
same,normalized growth,[13],0.918
same,normalized growth,[14],1
same,normalized growth,[15],0.996
same,normalized growth,[16],1.01
same,normalized growth,[17],1.03
same,normalized growth,[18],1.03
same,normalized growth,[19],0.992
same,normalized growth,[20],1.03
same,normalized growth,[21],0.983
same,normalized growth,[22],1
same,normalized growth,[23],0.988
same,normalized growth,[24],1.03
same,normalized growth,[25],1.01
same,normalized growth,[26],1.24
same,normalized growth,[27],0.994
COc1ccc(-c2ccc(C=C(C#N)C#N)s2)cc1,normalized growth,[1],0.946
same,normalized growth,[2],0.918 (active)
same,normalized growth,"S. cerevisiae deletion strains, locus YCL061C, strain MRC1, active compounds read low",0.95
same,normalized growth,[3],0.95
same,normalized growth,[4],0.967
same,normalized growth,[5],0.922
same,normalized growth,[6],0.925 (active)
same,normalized growth,[7],0.943
same,normalized growth,[8],0.939
same,normalized growth,[9],0.958
same,normalized growth,[10],1.01
same,normalized growth,[11],0.757 (active)
same,normalized growth,[12],0.971
same,normalized growth,[13],0.912
same,normalized growth,[14],0.832
same,normalized growth,[15],0.899
same,normalized growth,[16],0.969
same,normalized growth,[17],0.974
same,normalized growth,[19],0.977
same,normalized growth,[20],0.938
same,normalized growth,[21],0.895
same,normalized growth,[22],0.964
same,normalized growth,[23],0.903
same,normalized growth,[24],0.932
same,normalized growth,[25],1.07
same,normalized growth,[26],0.948
C[C@H](N)[C@H](O)c1ccccc1,normalized growth,"S. cerevisiae deletion strains, locus YBR021W, strain FUR4, active compounds read low",0.997
same,normalized growth,[2],1
same,normalized growth,"S. cerevisiae deletion strains, locus YCL029C, strain bik1, active compounds read low",1
same,normalized growth,"S. cerevisiae deletion strains, locus YDL035C, strain GPR1, active compounds read low",1.01
same,normalized growth,"S. cerevisiae deletion strains, locus YDL074C, strain BRE1, active compounds read low",1.01
same,normalized growth,[3],0.949
same,normalized growth,"S. cerevisiae deletion strains, locus YDL134C, strain PPH21, active compounds read low",1
same,normalized growth,"S. cerevisiae deletion strains, locus YDL185W, strain tfp1, active compounds read low",0.991
same,normalized growth,"S. cerevisiae deletion strains, locus YDL192W, strain arf1, active compounds read low",1
same,normalized growth,"S. cerevisiae deletion strains, locus YDR101C, strain arx1, active compounds read low",1
same,normalized growth,[4],1.01
same,normalized growth,"S. cerevisiae deletion strains, locus YDR162C, strain NBP2, active compounds read low",1.01
same,normalized growth,"S. cerevisiae deletion strains, locus YDR318W, strain mcm21, active compounds read low",0.993
same,normalized growth,"S. cerevisiae deletion strains, locus YDR388W, active compounds read low",0.993
same,normalized growth,"S. cerevisiae deletion strains, locus YDR502C, strain sam2, active compounds read low",0.994
same,normalized growth,[5],1
same,normalized growth,"S. cerevisiae deletion strains, locus YER110C, active compounds read low",0.997
same,normalized growth,"S. cerevisiae deletion strains, locus YER155C, strain BEM2, active compounds read low",0.998
same,normalized growth,"S. cerevisiae deletion strains, locus YER167W, strain BCK2, active compounds read low",1
same,normalized growth,"S. cerevisiae deletion strains, locus YGL078C, strain dbp3, active compounds read low",0.996
same,normalized growth,"S. cerevisiae deletion strains, locus YGL086W, strain mad1, active compounds read low",0.991
same,normalized growth,"S. cerevisiae deletion strains, locus YGL248W, strain PDE1, active compounds read low",1
same,normalized growth,[6],1.01
same,normalized growth,"S. cerevisiae deletion strains, locus YGR135W, strain pre9, active compounds read low",0.998
same,normalized growth,"S. cerevisiae deletion strains, locus YGR229C, strain SMI1, active compounds read low",1
same,normalized growth,"S. cerevisiae deletion strains, locus YGR252W, strain gcn5, active compounds read low",1.01
same,normalized growth,[7],1
same,normalized growth,"S. cerevisiae deletion strains, locus YHR079C, strain IRE1 (second series), active compounds read low",0.997
same,normalized growth,"S. cerevisiae deletion strains, locus YHR094C, strain hxt1, active compounds read low",0.996
same,normalized growth,"S. cerevisiae deletion strains, locus YHR129C, strain ARP1, active compounds read low",1.01
same,normalized growth,"S. cerevisiae deletion strains, locus YHR200W, strain rpn10, active compounds read low",0.995
same,normalized growth,"S. cerevisiae deletion strains, locus YIL066C, strain RNR3, active compounds read low",1
same,normalized growth,"S. cerevisiae deletion strains, locus YIL073C, strain SPO22, active compounds read low",1.03
same,normalized growth,"S. cerevisiae deletion strains, locus YIL125W, strain kgd1, active compounds read low",0.994
same,normalized growth,"S. cerevisiae deletion strains, locus YIR030C, strain dcg1, active compounds read low",0.996
same,normalized growth,"S. cerevisiae deletion strains, locus YJL095W, strain BCK1, active compounds read low",1.02
same,normalized growth,"S. cerevisiae deletion strains, locus YJL134W, strain LCB3, active compounds read low",1
same,normalized growth,"S. cerevisiae deletion strains, locus YJL168C, strain set2, active compounds read low",0.995
same,normalized growth,"S. cerevisiae deletion strains, locus YJL187C, strain SWE1 (second series), active compounds read low",1.01
same,normalized growth,[9],0.982
same,normalized growth,"S. cerevisiae deletion strains, locus YKL009W, strain mrt4, active compounds read low",0.989
same,normalized growth,"S. cerevisiae deletion strains, locus YKL068W, active compounds read low",0.999
same,normalized growth,"S. cerevisiae deletion strains, locus YKL085W, strain MDH1 (second series), active compounds read low",0.989
same,normalized growth,"S. cerevisiae deletion strains, locus YKL085W, strain MDH1, active compounds read low",0.989
same,normalized growth,"S. cerevisiae deletion strains, locus YKL190W, strain CNB1, active compounds read low",1
same,normalized growth,"S. cerevisiae deletion strains, locus YKR001C, strain vps1, active compounds read low",0.99
same,normalized growth,[11],0.993
same,normalized growth,"S. cerevisiae deletion strains, locus YLR058C, strain SHM2, active compounds read low",1
same,normalized growth,"S. cerevisiae deletion strains, locus YLR102C, strain apc9, active compounds read low",1
same,normalized growth,[14],1.01
same,normalized growth,"S. cerevisiae deletion strains, locus YLR268W, strain sec22, active compounds read low",0.99
same,normalized growth,"S. cerevisiae deletion strains, locus YLR330W, strain CHS5, active compounds read low",0.999
same,normalized growth,"S. cerevisiae deletion strains, locus YLR342W, strain FKS1 (second series), active compounds read low",1.01
same,normalized growth,"S. cerevisiae deletion strains, locus YLR371W, strain rom2, active compounds read low",1
same,normalized growth,"S. cerevisiae deletion strains, locus YLR418C, strain cdc73, active compounds read low",0.978
same,normalized growth,"S. cerevisiae deletion strains, locus YML016C, strain PPZ1, active compounds read low",1
same,normalized growth,"S. cerevisiae deletion strains, locus YML032C, strain rad52, active compounds read low",0.984
same,normalized growth,"S. cerevisiae deletion strains, locus YML124C, strain tub3, active compounds read low",0.998
same,normalized growth,"S. cerevisiae deletion strains, locus YMR078C, strain ctf18, active compounds read low",0.993
same,normalized growth,"S. cerevisiae deletion strains, locus YMR223W, strain ubp8, active compounds read low",1
same,normalized growth,[17],1
same,normalized growth,[18],0.983
same,normalized growth,"S. cerevisiae deletion strains, locus YNL067W, strain RPL9B, active compounds read low",1
same,normalized growth,[19],1.01
same,normalized growth,[20],1
same,normalized growth,"S. cerevisiae deletion strains, locus YNL233W, strain BNI4, active compounds read low",0.996
same,normalized growth,"S. cerevisiae deletion strains, locus YNL250W, strain rad50, active compounds read low",0.984
same,normalized growth,"S. cerevisiae deletion strains, locus YNL271C, strain bni1, active compounds read low",0.998
same,normalized growth,"S. cerevisiae deletion strains, locus YNL298W, strain CLA4, active compounds read low",1
same,normalized growth,"S. cerevisiae deletion strains, locus YNL307C, strain MCK1, active compounds read low",0.999
same,normalized growth,[22],1
same,normalized growth,"S. cerevisiae deletion strains, locus YNR052C, strain pop2, active compounds read low",1
same,normalized growth,"S. cerevisiae deletion strains, locus YOL006C, strain TOP1, active compounds read low",1.02
same,normalized growth,"S. cerevisiae deletion strains, locus YOL012C, strain htz1",1.73
same,normalized growth,"S. cerevisiae deletion strains, locus YOL147C, strain pex11, active compounds read low",0.996
same,normalized growth,"S. cerevisiae deletion strains, locus YOR061W, strain CKA2, active compounds read low",0.998
same,normalized growth,"S. cerevisiae deletion strains, locus YOR069W, strain VPS5, active compounds read low",1
same,normalized growth,"S. cerevisiae deletion strains, locus YOR136W, strain idh2, active compounds read low",0.996
same,normalized growth,"S. cerevisiae deletion strains, locus YOR144C, strain elg1, active compounds read low",0.995
same,normalized growth,"S. cerevisiae deletion strains, locus YOR184W, strain ser1, active compounds read low",0.985
same,normalized growth,"S. cerevisiae deletion strains, locus YOR316C, strain cot1, active compounds read low",0.999
same,normalized growth,[24],1.01
same,normalized growth,"S. cerevisiae deletion strains, locus YPR119W, strain clb2, active compounds read low",0.999
same,normalized growth,"S. cerevisiae deletion strains, locus YPR141C, strain kar3, active compounds read low",0.996
same,normalized growth,"S. cerevisiae deletion strains, locus YPR163C, strain tif3, active compounds read low",0.994
same,normalized growth,"S. cerevisiae deletion strains, locus YPR167C, strain met16, active compounds read low",1
same,normalized growth,"S. cerevisiae deletion strains, strain wtn01, active compounds read low",0.983
same,normalized growth,[27],1
